Screening results (PubChem BioAssay)
Hits are enriched below; roughly 15% of the tested compounds scored in any of these assays.
Pf growth 96h: P. falciparum growth inhibition at 96 hour, primary screen for plastid delayed-death inhibitors; Potency, µM (titrated, usually from 28.7 µM), inactives show top-dose activity change, negative = inhibition, usual class: inhibitors; P. falciparum luciferase reporter growth, 96 h; 6.9% of 320,000 active; note: potency is the fitted concentration of half-maximal effect; % is set by controls: 0 for no effect and ±100 for the full control effect
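Delayed-death screen, second-generation endpoint: infected erythrocytes, 2% hematocrit, 0.05% parasitemia final; 96 hours at 37 C, 5% CO2; luciferase detection reagent; luminescence decrease equals reduced growth.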
Pf growth 48h: inhibits P. falciparum growth in the first generation, 48 h | Potency, µM (top dose mostly 28.7 µM), without a hit: at the highest dose activity change, negative = inhibition, usual class: inhibitors | 5.9% of 310,000 active | P. falciparum luciferase growth in erythrocytes, 48 h; note: potency is the fitted concentration of half-maximal effect; % is set by controls: 0 for no effect and ±100 for the full control effect
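Erythrocytes infected with P. falciparum carrying an integrated firefly luciferase reporter (2% hematocrit, 0.1% parasitemia final) were exposed to compounds in RPMI 1640 with 0.5% Albumax at 37 C, 5% CO2. Growth inhibition was scored as reduced luminescence.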
HCV inhibitor: inhibitors of hepatitis C virus infection; Huh7.5.1 HCVcc-Cre infection, luciferase reporter, 44 h; Potency, µM (series often up to 41.8 µM), inactives show at the highest dose activity change, negative = inhibition, most hits filed as inhibitors; 3.4% of 340,000 active; AID 651820; note: potency is the fitted concentration of half-maximal effect; % is set by controls: 0 for no effect and ±100 for the full control effect
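Cells (1,000/well) were plated 4 h before compound, then infected with HCVcc-Cre virus (~0.5 moi). After 44 h further culture, infection was read as luciferase luminescence following a 15 min substrate incubation at room temperature.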
Sm TGR inh: inhibitors of Schistosoma mansoni thioredoxin glutathione reductase; 3% of 360,000 active; Potency, µM (highest dose often 114 µM), for the others: top-dose activity change, negative = inhibition, actives largely listed as inhibitors; Q962Y6; AID 485364; purified TGR, DTNB reduction, TNB absorbance 405 nm; note: potency is the fitted concentration of half-maximal effect; % is set by controls: 0 for no effect and ±100 for the full control effect; nearly all actives have a fitted effect of over 60% in size
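Kinetic colorimetric format: TGR-catalysed, NADPH-driven DTNB reduction monitored via TNB absorbance. Enzyme dispensed at 20 nM; compound exposure 15 min at room temperature before reaction start.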
HCMV inh: blocks human cytomegalovirus replication | HFF cells, HCMV-luciferase reporter, 72 h; hits give low values | activity change, negative = inhibition, % at 57.5 µM | AID 1259415 | 4.5% of 410,000 active; in the data active = activity change below about -60%; inconclusive = no clear call, values can overlap the other calls; inactive = above about -39%; note: % is set by controls: 0 for no effect and ±100 for the full control effect
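Cell-based, HFFs, 1000 cells/well, 16 h 37C; cpds in DMSO + HCMV-luc, MOI 1 PFU/cell; 72 h 37C; OneGlo luminescence after 5 min RT; norm. to buffer vs Salinomycin 10uM.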
SARS PLpro yeast: inhibitors of SARS-CoV papain-like protease in yeast. S. cerevisiae expressing SARS-CoV PLpro, growth rescue. Potency, µM (titrated, usually from 32.9 µM), inactives show at the top dose activity, positive = growth rescue, usual class: activators. 0.19% of 330,000 active. AID 485353; calls by dose curve; note: potency is the fitted concentration of half-maximal effect; 0% is about no effect; nearly all actives have a fitted effect of over 55% in size
Active calls of the source: *; ? = inconclusive; / = no result given; [ ] = another dose, or the depositor's remark. Unless noted, calls come from the whole dose curve; as a rule, active = well fitted curve in the direction sought with a large enough effect; inconclusive = small, poorly fitted or top-dose-only effect, or another doubt; inactive = no such curve, though single readings can be large; an effect the other way counts as inactive or inconclusive.

SMILES | Pf growth 96h | Pf growth 48h | HCV inhibitor | Sm TGR inh | HCMV inh | SARS PLpro yeast
CC(C)Cn1c(=O)c2sccc2n2c(CCCC(=O)NC3CCN(Cc4ccccc4)CC3)nnc12 | 23% | 0% | -25% | -9% | 40 | -1%
CCSc1nnc2ccc(-c3ccc(C)cc3)nn12 | 1% | -6% | -6% | 0% | 11 | -22%
O=C(c1ccc(F)cc1)C(CCCCCC(CN1CCOCC1)C(=O)c1ccc(F)cc1)CN1CCOCC1 (centres undefined) | 9.3µM* | ? | ? | -32% | -21 | -1%
CCOC(=O)C1CCN(C(c2cccs2)c2sc3nc(C)nn3c2O)CC1 (centres undefined) | -1% | -7% | -7% | -7% | -62* | -2%
O=C(CSc1ccc(Cl)cc1)Nc1ccccc1N1CCN(C(=O)c2ccc(Cl)cc2)CC1 | ? | 4.1µM* | ? | -2% | -19 | 28%
CN(C)S(=O)(=O)c1ccc2c(c1)nc(CCC(=O)NCC(=O)Nc1ccc(F)c(F)c1F)n2C | / | / | / | / | -6 | /
Cc1cc(C)n(C(=O)/C(C#N)=N/Nc2cc(Cl)cc(Cl)c2)n1 | ? | 12µM* | 10µM* | -1% | / | -32%
CCOC(=O)c1ccc(N2C(=O)Cc3cc(OCC)c(OCC)cc3C2c2ccccc2)cc1 (centres undefined) | / | / | / | 10% | -3 | /
CCC1(C)N=C(c2ccc3c(c2)OCO3)CC(c2ccccc2O)N1 (centres undefined) | / | 4.7µM* | ? | ? | 38 | -26%
N/C(COc1cc(Cl)cc(Cl)c1)=N\O | 7% | 17% | 5% | 4% | -65* | 0%
NC(c1ccc(F)c(F)c1)c1nc(-c2ccc3ccccc3c2)cs1 (centres undefined) | / | / | / | / | -82* | /
CC1(C)CC(=O)C(c2c[nH]c3ccccc23)C(=O)C1 | 42% | -12% | 21% | 20µM* | 17 | -1%
Cc1noc(Cn2c(=O)c3cc4c(cc3n(CC(=O)Nc3ccccc3F)c2=O)OCO4)n1 | / | / | / | 7% | 20 | /
Cc1ccc(S(=O)(=O)Nc2cc(=O)[nH]c(SCC(=O)Nc3cccc(C)c3)n2)cc1 | -1% | 1.9µM* | -4% | 0% | -13 | -4%
CC(C)(C)c1ccc(NC(=O)N2CCCN(c3ccc([N+](=O)[O-])cn3)CC2)cc1 | ? | 8.3µM* | -76% | 3% | -73* | -3%
Cc1cccc(NC(=O)CSc2nc3ccccc3nc2N2CCOCC2)c1C | / | / | / | 2% | 12 | /
COc1ccccc1CNC(=O)Cc1csc2nc(-c3ccc(Cl)cc3)cn12 | / | / | / | -4% | -31 | /
COC(=O)Nc1sc2c(c1C(=O)N1CCOCC1)CCC(C)C2 (centres undefined) | -24% | 0% | ? | 45µM* | -15 | -4%
COc1ccc(-c2nc(CS(=O)CC(=O)N3CCCC3)c(C)o2)cc1 (centres undefined) | -10% | 30% | 13% | 7.1µM* | 19 | -7%
CCN1CCN(c2c(/C=C3\SC(=S)N(Cc4ccco4)C3=O)c(C)c(C#N)c(=O)n2C)CC1 | ? | 2.3µM* | 2.2µM* | 2% | -73* | 1%
Cc1ccc(OCC(=O)Nc2ccon2)c([N+](=O)[O-])c1 | 105% | 132% | -1% | ? | 12 | 0%
Cc1ccc(S(=O)(=O)N2CCN(c3nc(C(C)C)c4c(c3C#N)CC(C)(C)OC4)CC2)cc1 | 100% | / | 7.1µM* | 0% | ? | 12%
Cc1c(C(=O)N2CCOCC2)sc(NC(=O)CCl)c1C#N | -23% | 2.1µM* | -9% | 40µM* | ? | 1%
COc1ccccc1NC(=O)Cn1c(O)c(N=NC(=O)c2ccccc2O)c2ccccc21 | 27% | 7% | -2% | 1% | -107* | -2%
C=CCOC(=O)C1=C(C)NC(SC)=C(C#N)C1c1cccs1 (centres undefined) | ? | ? | -10% | 0% | -4 | -2%
SMILES | Pf growth 96h | Pf growth 48h | HCV inhibitor | Sm TGR inh | HCMV inh | SARS PLpro yeast
CCOC(=O)C1CCN(C(=O)CCNC(=O)c2cc(OC)c(OC)c(OC)c2)CC1 | 30% | 11% | -1% | 0% | 113 | 5%
CSc1cccc(NC(=O)COc2ccccc2)c1 | / | 51% | -9% | -1% | -80* | -6%
COc1nnc(-c2ccc(C(=O)N3C[C@@H]4C[C@H](C3)c3cccc(=O)n3C4)cc2)c2ccccc12 | 2.6µM* | ? | -8% | 0% | -38 | 0%
O=C(Nc1ccc(Cl)c(Cl)c1)Nc1cc(C(=O)NC2CC2)ccc1Cl | ? | 13µM* | ? | 2% | / | -4%
COc1ccc(Cl)cc1N1C(=O)CC(N2CCN(S(=O)(=O)c3ccccc3F)CC2)C1=O (centres undefined) | / | / | -6% | / | -32 | -21%
CSc1ncccc1C(=O)OCC(=O)NC(C)CCc1ccccc1 (centres undefined) | / | / | -14% | / | 28 | -1%
O=C(C1CCN(S(=O)(=O)Cc2ccccc2)CC1)N1CCN(c2cccc(Cl)c2)CC1 | / | / | / | -10% | 12 | /
Nc1c2c(nc3cccc(Cl)c13)N(c1ccccc1)CC2 | 7.4µM* | 17% | -3% | -2% | 16 | 0%
COc1ccc(NC(=O)CN2C(=O)CCn3nc(-c4cccn4C)cc32)cc1Cl | / | / | / | -22% | 1 | /
COCC1CCCCN1C(=O)c1ccc(OC)c(OC2CCN(C(C)C)CC2)c1 (centres undefined) | 61% | 10% | ? | -22% | 36 | -4%
CCCCNC(=O)O[C@H]1CC[C@@]23CCCN2C(=O)CCC[C@H]3[C@H]1Cc1ccccc1 | / | / | / | / | -17 | /
COc1ccc(CCN2CC(C(=O)N(C)Cc3c(C)n[nH]c3C)CCC2=O)cc1 (centres undefined) | ? | 2% | 5% | -30% | -27 | 1%
O=C(Nc1ccc(Br)cc1F)c1cccnc1 | 102% | 82% | ? | 0% | -6 | 0%
Cc1ccc(NC(=S)NCCc2ccc(S(N)(=O)=O)cc2)cc1C | -15% | -3% | ? | ? | -39 | 15%
CSc1ccc(CCNC(=O)c2ccc(-n3c(C)cc4c3CCC(C)C4)cc2)cc1 (centres undefined) | / | / | / | -19% | ? | /
O=C(c1ccc([N+](=O)[O-])cc1)N1CCN(Cc2ccccc2)CC1 | 9% | 9% | 6% | 7% | 37 | 19%
COc1ccc(-c2cc(C(=O)N3CCN(C(c4ccccc4)c4ccccc4)CC3)no2)cc1 | 12µM* | ? | 10µM* | 0% | -14 | -8%
COCCNC(=O)C(C#N)c1nc2ccccc2nc1N1CCCCCC1 (centres undefined) | 32% | ? | -27% | 0% | -28 | -6%
COc1ccc(NC(=O)CC2C(=O)Nc3ccccc3N2CC(=O)N2CCCC2)cc1 (centres undefined) | ? | -28% | 7% | -6% | -17 | -2%
Cc1cc2nc(-c3ccccc3)c(Cc3cccc(Cl)c3)n2c(C)c1Br | / | / | / | / | 47 | /
